Data from ChEMBL document CHEMBL3988442, “University of Dundee, Small-Polar-MMV Screening Library” (2021).
For some assays here: Measured potencies and affinities stand elsewhere.

Experiments:
Set-up in all cases: scale not given: direction of the effect not stated beside the values
[1] = target: Protein translocase subunit SecA (Escherichia coli (strain K12)) (UniProt P10408); assay: Assay to Identify E. coli SecA ATPase Inhibitors; format: functional; conditions: 30 µM
[2] = target: T1, Ubiquitin-activating enzyme e1, putative (Leishmania donovani (strain BPK282A1)) (UniProt E9BSI1); assay: Leishmania donovani Ubiquitin Activating Enzyme (LdE1); format: functional; conditions: 30 µM
T1 sequence (whole entry): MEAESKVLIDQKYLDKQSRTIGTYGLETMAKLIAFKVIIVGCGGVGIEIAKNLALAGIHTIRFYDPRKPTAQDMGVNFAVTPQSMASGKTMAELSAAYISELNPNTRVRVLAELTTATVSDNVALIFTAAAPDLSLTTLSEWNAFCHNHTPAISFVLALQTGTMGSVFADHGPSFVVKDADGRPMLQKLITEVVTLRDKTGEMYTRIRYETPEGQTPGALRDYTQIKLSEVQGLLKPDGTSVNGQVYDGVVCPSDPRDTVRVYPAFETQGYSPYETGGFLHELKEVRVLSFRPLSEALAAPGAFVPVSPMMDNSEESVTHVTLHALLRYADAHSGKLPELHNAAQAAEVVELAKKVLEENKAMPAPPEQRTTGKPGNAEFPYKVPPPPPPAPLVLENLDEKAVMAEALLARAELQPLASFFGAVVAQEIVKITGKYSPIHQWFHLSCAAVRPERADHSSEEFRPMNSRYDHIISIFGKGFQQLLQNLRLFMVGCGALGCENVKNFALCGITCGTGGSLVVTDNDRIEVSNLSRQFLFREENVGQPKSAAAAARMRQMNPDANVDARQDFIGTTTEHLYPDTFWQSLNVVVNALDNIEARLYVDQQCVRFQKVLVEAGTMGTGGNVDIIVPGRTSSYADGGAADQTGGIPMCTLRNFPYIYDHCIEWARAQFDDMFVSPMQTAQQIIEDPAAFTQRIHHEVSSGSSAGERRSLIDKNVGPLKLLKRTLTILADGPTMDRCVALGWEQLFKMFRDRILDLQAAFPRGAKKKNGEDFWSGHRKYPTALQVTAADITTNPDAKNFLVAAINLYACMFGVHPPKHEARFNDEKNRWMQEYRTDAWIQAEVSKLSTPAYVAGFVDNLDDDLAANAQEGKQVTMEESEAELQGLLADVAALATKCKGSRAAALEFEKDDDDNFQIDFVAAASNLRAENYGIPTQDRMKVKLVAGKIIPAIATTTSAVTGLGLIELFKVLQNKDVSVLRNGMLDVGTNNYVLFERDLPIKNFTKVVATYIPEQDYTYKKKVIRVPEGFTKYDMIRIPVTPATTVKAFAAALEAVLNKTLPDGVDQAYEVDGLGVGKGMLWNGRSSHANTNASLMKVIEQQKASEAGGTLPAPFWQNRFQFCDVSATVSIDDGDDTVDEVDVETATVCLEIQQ

[3] = target: AMP-activated protein kinase, AMPK (Homo sapiens) (UniProt P54646+O43741+P54619+Q9UGJ0+Q9Y478+Q13131+Q9UGI9); assay: AMP-dependent Kinase enzyme assay. An in vitro enzyme assay that detects ADP turnover that is directly proportional to AMPK activity. This uses naive AMPK that is activated during the assay with MK-8722; format: functional; conditions: 30 µM
[4] = target: Sialic acid-binding Ig-like lectin 9 (Homo sapiens) (UniProt Q9Y336); assay: Hs-Siglec9 ALPHAscreen SOP 20170721; conditions: 10 µM
Sialic acid-binding Ig-like lectin 9 (Homo sapiens), sequence (Q9Y336 whole entry): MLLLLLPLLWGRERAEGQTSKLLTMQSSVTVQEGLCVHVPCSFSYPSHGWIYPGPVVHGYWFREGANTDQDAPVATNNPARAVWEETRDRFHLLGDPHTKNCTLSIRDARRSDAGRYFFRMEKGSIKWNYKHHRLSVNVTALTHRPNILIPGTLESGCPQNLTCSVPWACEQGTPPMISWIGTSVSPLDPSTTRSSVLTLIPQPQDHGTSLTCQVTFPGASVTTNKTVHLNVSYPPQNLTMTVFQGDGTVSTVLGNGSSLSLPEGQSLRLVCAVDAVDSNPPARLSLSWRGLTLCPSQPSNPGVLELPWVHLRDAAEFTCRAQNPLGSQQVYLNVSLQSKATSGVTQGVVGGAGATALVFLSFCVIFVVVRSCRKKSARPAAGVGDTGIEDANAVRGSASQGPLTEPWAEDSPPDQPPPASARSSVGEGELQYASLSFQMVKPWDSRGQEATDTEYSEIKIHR

[5] = system: Trypanosoma cruzi; assay: Trypanosoma cruzi phosphomannomutase and mannose-1-phosphate guanylyltransferase assay; format: functional; conditions: 10 µM
[6] = target: T2, Arginase-2, mitochondrial (Homo sapiens) (UniProt P78540); assay: in vitro enzyme assay to detect the production of urea directly proportional to the activity of Arginase II; format: functional; conditions: 33.3 µM; further: in the data most compounds retested in dose-response had high values
T2 sequence (whole entry): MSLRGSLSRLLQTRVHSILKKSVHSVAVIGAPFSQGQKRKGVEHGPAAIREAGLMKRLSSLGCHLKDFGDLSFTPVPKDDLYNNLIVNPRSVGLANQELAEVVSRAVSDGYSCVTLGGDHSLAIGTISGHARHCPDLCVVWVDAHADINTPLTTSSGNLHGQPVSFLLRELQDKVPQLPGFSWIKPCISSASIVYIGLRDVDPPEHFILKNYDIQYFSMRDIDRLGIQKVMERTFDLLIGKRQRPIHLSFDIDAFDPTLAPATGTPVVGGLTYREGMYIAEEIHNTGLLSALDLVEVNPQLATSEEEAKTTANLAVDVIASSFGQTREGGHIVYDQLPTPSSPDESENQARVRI

[7] = target: T3, Proteasome subunit beta (Trypanosoma cruzi) (UniProt O96673); assay: Trypanosoma cruzi proteasome chymotrypsin-like activity (TcProtChymo) assay.; further: in the data most compounds retested in dose-response had high values; format: functional; conditions: 9.37 µM
T3 sequence (whole entry): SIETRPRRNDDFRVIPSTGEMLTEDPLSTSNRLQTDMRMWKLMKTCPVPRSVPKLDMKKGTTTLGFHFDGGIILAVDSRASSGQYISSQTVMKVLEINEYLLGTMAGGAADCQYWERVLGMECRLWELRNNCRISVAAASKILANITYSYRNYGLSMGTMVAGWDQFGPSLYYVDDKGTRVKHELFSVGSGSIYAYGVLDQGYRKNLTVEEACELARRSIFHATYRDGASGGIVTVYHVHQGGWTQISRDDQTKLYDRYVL

[8] = species: Homo sapiens; assay: To identify inhibition of the IFN signalling (Jak-Stat) pathway via expression of an eGFP reporter gene under the control of an IFN-stimulated response element (ISRE) containing MxA promoter.; format: functional; conditions: 30 µM
[9] = target: T4, Tyrosyl-tRNA synthetase, putative (Trypanosoma cruzi (strain CL Brener)) (UniProt Q4DSP6); assay: Trypanosoma cruzi tyrosyl tRNA synthetase (TcYRS) _High Tyrosine SOP; format: functional; conditions: 30 µM; further: in the data most compounds retested in dose-response had high values
T4 sequence (whole entry): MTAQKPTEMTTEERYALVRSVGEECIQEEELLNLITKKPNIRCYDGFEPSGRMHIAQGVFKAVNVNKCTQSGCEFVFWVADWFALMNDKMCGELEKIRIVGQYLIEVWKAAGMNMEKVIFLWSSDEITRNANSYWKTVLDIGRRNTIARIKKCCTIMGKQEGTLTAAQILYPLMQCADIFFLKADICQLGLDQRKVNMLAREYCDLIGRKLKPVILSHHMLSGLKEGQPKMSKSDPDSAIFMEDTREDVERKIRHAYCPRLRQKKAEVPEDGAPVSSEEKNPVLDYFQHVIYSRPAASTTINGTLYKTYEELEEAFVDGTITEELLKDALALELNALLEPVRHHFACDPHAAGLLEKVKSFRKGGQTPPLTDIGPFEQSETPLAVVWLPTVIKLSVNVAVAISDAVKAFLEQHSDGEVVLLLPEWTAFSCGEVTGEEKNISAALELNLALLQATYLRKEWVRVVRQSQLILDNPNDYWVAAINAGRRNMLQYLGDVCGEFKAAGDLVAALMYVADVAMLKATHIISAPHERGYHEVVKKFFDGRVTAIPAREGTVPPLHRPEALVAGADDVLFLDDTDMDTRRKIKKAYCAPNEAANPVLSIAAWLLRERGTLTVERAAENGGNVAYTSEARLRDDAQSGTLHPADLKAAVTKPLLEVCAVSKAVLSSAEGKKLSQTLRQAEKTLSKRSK

[10] = target: T4, Tyrosyl-tRNA synthetase, putative (Trypanosoma cruzi (strain CL Brener)); assay: Trypanosoma cruzi tyrosyl tRNA synthetase (TcYRS) SOP; format: functional; conditions: 30 µM
[11] = target: Chromo domain-containing protein 1 (Saccharomyces cerevisiae (strain ATCC 204508 / S288c) (Baker's yeast)) (UniProt P32657); assay: ScCHD-1 Enzyme Inhibition Assay; format: functional; conditions: 30 µM; further: in the data most compounds retested in dose-response had high values
Chromo domain-containing protein 1 (Saccharomyces cerevisiae (strain ATCC 204508 / S288c) (Baker's yeast)), sequence (P32657 whole entry, the tested form may be a part): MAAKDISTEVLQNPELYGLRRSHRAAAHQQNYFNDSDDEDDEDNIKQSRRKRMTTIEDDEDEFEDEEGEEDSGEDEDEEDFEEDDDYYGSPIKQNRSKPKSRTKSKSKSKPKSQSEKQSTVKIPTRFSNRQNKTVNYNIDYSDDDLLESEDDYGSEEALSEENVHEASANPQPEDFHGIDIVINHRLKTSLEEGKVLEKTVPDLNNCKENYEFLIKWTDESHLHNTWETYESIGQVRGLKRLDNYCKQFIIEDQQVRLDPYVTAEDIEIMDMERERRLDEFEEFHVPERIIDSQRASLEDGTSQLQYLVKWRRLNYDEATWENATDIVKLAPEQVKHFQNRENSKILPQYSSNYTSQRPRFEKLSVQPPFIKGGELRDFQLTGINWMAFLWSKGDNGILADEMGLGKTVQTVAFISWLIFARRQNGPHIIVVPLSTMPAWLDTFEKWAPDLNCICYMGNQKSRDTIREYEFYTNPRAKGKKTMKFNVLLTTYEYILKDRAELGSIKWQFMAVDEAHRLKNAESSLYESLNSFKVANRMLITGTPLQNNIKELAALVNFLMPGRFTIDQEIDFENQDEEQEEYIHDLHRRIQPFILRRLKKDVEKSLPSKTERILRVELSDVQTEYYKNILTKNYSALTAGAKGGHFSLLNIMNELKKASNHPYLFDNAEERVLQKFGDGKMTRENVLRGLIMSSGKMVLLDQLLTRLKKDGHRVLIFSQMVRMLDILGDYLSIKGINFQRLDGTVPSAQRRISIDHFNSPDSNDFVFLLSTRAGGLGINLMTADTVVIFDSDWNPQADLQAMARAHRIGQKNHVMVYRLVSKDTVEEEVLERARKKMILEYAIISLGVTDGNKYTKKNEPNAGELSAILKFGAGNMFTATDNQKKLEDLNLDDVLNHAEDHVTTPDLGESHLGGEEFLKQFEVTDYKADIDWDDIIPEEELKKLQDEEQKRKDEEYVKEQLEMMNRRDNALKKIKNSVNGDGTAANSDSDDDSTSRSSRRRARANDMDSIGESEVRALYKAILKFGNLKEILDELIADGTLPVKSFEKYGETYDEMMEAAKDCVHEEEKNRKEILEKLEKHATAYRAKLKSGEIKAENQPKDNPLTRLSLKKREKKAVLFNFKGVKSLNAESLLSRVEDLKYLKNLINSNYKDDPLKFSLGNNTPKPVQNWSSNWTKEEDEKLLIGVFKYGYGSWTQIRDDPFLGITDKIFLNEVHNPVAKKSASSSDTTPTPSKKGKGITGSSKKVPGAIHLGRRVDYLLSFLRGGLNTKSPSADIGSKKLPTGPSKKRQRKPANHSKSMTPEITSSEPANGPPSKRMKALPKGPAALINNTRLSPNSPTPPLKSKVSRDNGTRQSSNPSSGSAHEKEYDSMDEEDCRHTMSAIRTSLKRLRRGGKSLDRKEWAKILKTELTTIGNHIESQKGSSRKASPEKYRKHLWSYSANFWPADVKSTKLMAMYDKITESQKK

Protein translocase subunit SecA (Escherichia coli (strain K12)), sequence (P10408 whole entry): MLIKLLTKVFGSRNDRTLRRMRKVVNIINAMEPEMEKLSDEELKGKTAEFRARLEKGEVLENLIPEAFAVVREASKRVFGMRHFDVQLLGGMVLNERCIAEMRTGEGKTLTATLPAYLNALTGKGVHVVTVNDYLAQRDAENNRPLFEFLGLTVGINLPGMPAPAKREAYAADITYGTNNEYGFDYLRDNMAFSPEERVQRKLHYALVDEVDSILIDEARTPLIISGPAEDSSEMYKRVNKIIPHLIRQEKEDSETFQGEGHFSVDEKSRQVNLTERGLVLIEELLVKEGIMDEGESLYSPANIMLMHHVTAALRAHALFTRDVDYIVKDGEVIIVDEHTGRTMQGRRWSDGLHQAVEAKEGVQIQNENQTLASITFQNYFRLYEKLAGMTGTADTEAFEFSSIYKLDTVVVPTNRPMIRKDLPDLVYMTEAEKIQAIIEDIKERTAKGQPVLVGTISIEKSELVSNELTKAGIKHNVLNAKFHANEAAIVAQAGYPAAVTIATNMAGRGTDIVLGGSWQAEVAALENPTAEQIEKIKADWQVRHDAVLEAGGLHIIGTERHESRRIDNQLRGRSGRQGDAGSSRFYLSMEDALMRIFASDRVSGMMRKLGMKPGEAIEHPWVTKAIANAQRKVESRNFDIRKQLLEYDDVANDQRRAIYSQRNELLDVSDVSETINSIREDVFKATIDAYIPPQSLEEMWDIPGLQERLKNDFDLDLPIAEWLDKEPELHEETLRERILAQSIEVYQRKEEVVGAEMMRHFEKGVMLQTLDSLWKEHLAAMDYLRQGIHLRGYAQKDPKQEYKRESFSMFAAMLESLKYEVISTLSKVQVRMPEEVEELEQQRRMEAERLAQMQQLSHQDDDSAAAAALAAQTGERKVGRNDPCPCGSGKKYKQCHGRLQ

| SMILES | Percent Effect [1] | Percent Effect [2] | Percent Effect [3] | Percent Effect [4] | Percent Effect [5] | Percent Effect [6] | Percent Effect [7] | Percent Effect [8] | Percent Effect [9] | Percent Effect [10] | Percent Effect [11] |
| --- | --- | --- | --- | --- | --- | --- | --- | --- | --- | --- | --- |
| CCc1nc(C2CCCN2Cc2nc(C3CC3)no2)no1 (configuration not stated) | -0.343% | 2.6% | -1.94% | 16.2% | 2.65% | -12.4% | 9.15% | -6.21% | 0% | 1.24% | -6.42% |
| CCn1c(CN2CCN(CC(N)=O)CC2)nc2c(F)cccc21 | -3.22% | 5.26% | 7.34% | 6.21% | 8.84% | -2.3% | 1.34% | -11.4% | 7.35% | 9.76% | -5.52% |
| COCCN1C[C@@H]2CN(Cc3ccsc3)CCC[C@]2(C(=O)O)C1 | 0.995% | 10.4% | 4.76% | -2.5% | -5.23% | 11% | 16.5% | 13.1% | 4.23% | 14.1% | -4.97% |
| CCCn1ncc(CN2C[C@@H]3CCCN3C[C@@H]2CCSC)c1C | 0.712% | 9.46% | 3.26% | -4.09% | -5.93% | -3.02% | 19.5% | 8.73% | 3.23% | 6.49% | -15% |
| CC(OCC(F)(F)F)C(=O)Nc1ccc(-n2cncn2)nc1 (configuration not stated) | -3% | 2.6% | 24.5% | -9.5% | -1.27% | 1.05% | 8.49% | 22.3% | 5.71% | 9.41% | -17.1% |
| CCS(=O)(=O)N1C[C@H]2C[C@H](C(=O)N(C)C)[C@@H](C1)O2 | -1.35% | 8% | 9.37% | 0.653% | -5.51% | 3.03% | 5.55% | 5.25% | 4.25% | 6.41% | -3.75% |
| Cn1cnnc1C1CCCN(C(=O)c2cnc3ccccc3n2)C1 (configuration not stated) | -5.29% | -18.2% | 6.07% | 1.12% | 0.49% | -1.47% | 5.58% | 17.6% | 7.62% | 11.8% | -15.4% |
| CCN(CC)Cc1ccc(C(=O)N2CCN(CC(C)O)CC2)cc1 (configuration not stated) | -4.12% | 0% | -3.46% | 8.13% | -0.472% | -2.81% | -4.5% | -2.61% | 4.43% | 1.24% | 0.847% |
| Cc1cnn(Cc2cc(F)ccc2F)c1NC(=O)NC1CC1 | -4.44% | 16% | -4.15% | 41.4% | 5.94% | 29.7% | 15.5% | 10.9% | -16.9% | 21% | -4.35% |
| CC(NC(N)=O)C(=O)N(C)CCCc1cc(-c2ccccc2)no1 (configuration not stated) | -3.18% | 2.7% | 7.96% | -4.86% | -10.1% | -1.29% | 9.34% | 25% | 3.96% | 6.1% | 0.208% |
| Cc1nn(C)c(C)c1C1COCCN1c1ncnc2sccc12 (configuration not stated) | -2.31% | -2.67% | -0.892% | -4.05% | -0.487% | -2.08% | 10.1% | 31.3% | 1.64% | 3.7% | -1.49% |
| CSC(C)(C)CNC(=O)NC1CCSCC1 | -4.83% | 13.3% | -5.19% | 18.2% | 8.47% | 5.73% | 6.63% | 4.48% | 0.546% | 11.1% | -6.59% |
| O=C(NC1CC1)[C@@H]1CCO[C@@H]2CCN(C3CCOCC3)C[C@@H]21 | 1.01% | 2.6% | -0.255% | 5.79% | 6.98% | -13.8% | 3.49% | -21.6% | 1.07% | 1.24% | -7.95% |
| CSCc1cccc(S(=O)(=O)NCCCO)c1 | -4.83% | 5.2% | 5.07% | 1.97% | -0.0983% | -20.7% | 3.33% | -20.6% | 5.38% | 11.1% | -2.83% |
| CCc1nc(C2CCCN(C(=O)c3cccc4c3ccn4C)C2)no1 (configuration not stated) | -2.43% | -5.41% | 1.08% | 3.25% | 5.29% | -6.47% | 5.92% | 17.1% | 3.96% | 3.66% | -0.759% |
| COc1cccc(CNCc2c(C(C)C)nn(C)c2N(C)C)c1OC | 2% | 10.5% | -0.641% | -1.37% | -7.33% | 2.68% | 16.2% | 8.82% | 3.43% | 7.32% | -8.1% |
| CC(NC1CCN(CCS(C)(=O)=O)CC1)c1ccc(Cl)cc1 (configuration not stated) | -1.94% | 0% | -3.49% | 0.142% | -5.02% | -0.476% | 3.62% | 21.6% | 0.529% | 7.32% | -2.22% |
| Cc1scc(C(=O)N2CCC3(CC(=O)NC3=O)C2)c1-c1ccccc1 (configuration not stated) | -2.27% | 5.41% | 3.06% | 1.45% | 1.35% | 2.86% | 12.2% | 0.902% | 8.99% | 9.76% | -5.21% |
| COc1cc(N2C[C@@H]3COC[C@]3(COc3cccnc3)C2)ncn1 | -4.12% | 16.2% | 3.02% | -8.65% | 5.38% | -2.87% | 18.4% | 21.1% | 2.16% | 12.8% | -1.83% |
| CCOc1cc(CN(C)CCOC)ccc1OC(F)F | -7.96% | -2.6% | 2.19% | -0.762% | -9.34% | 1.38% | 10.3% | -3.34% | 0% | -1.24% | 0.485% |
| Cc1cnc(N)c(C(=O)C2CCN(C(=O)c3ccccc3F)CC2)c1 | -7.77% | 13.3% | 4.93% | 7.45% | 2.76% | -2.56% | 6.26% | 33% | 7.45% | 8.97% | -6.49% |
| c1ccc(CN2CCCC2Cn2cncn2)nc1 (configuration not stated) | -2.52% | -2.53% | 3.76% | 6.27% | 3.87% | -0.76% | 5.32% | -14.3% | 9.36% | 3.8% | -4.39% |
